Several values for one entry are separate records, joined by “and”; a condition that tells them apart may be missing. Equal values may be shown once. Among all 16,000 compounds or so, about 5,700 (36%) were called active. Roughly 24% stayed inconclusive and do not appear here. The call rests on the fitted dose curve; in most records, active means well fitted curve in the direction sought with a large enough effect; inconclusive means small, poorly fitted or top-dose-only effect, or effect the other way; inactive means no such curve, though single readings can be large or run the other way. Some of the results follow.
biological target: Cytochrome P450 1A2 (Homo sapiens) (UniProt P05177); experiment: Cytochrome panel assay with activity outcomes; settings: recombinant CYP, pro-luciferin dealkylation, luminescence, p450-cyp1a2; series mostly up to 57.1 µM
Sequence (P05177 whole entry, looked up): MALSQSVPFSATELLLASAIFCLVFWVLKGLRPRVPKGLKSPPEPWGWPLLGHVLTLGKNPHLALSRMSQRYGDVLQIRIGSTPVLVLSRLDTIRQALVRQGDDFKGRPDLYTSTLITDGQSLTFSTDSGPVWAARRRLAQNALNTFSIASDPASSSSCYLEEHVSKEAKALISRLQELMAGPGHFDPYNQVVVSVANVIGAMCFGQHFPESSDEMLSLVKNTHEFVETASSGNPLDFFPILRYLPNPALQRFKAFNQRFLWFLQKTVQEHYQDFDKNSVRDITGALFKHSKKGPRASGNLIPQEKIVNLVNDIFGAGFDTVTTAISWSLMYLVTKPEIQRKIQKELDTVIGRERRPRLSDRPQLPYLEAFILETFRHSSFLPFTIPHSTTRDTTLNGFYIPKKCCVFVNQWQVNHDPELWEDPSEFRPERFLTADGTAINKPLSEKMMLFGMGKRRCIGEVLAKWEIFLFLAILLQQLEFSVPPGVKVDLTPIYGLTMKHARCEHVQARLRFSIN
On the % scale 0 is the no-effect control and ±100 the full control effect.

activity, negative = inhibition, inactive:
CO[C@@H]1COC(=O)C/C=C\[C@@H](C)COC(=O)[C@H](Cc2ccccc2)NC(=O)C/C=C\[C@H]1C 5.59% [at 11.4 µM]
Nc1nc(N)c2nn(-c3ccc(C(=O)O)cc3)nc2n1 -13.4% [at 2.29 µM]
Cc1ccc(S(=O)(=O)N[C@H]2COC(=O)C/C=C\[C@@H](C)COC(=O)C/C=C\[C@@H]2C)cc1 0.253% [at 11.4 µM] and 8.99% [at 11.4 µM]
O=[N+]([O-])c1ccc(Nc2nc3ccccc3s2)cc1 -20% [at 11.4 µM]
CC(C)[C@@H](OCc1ccccc1)[C@H](C)/C=N\O[C@@H](C)c1cn([C@H](CO)Cc2ccccc2)nn1 -2.54% [at 11.4 µM] and -7.97% [at 11.4 µM]
C[C@@H](c1ccccc1)N1C(=O)[C@H]2[C@H]3[C@H](O)[C@H](O)C/C(=N/OCc4ccccc4)[C@H]3CC[C@@H]2C1=O -3.77% [at 11.4 µM]
C[C@@H](C(=O)O)c1ccc(C(=O)c2cccs2)cc1 -10.6% [at 25.6 µM]
O=C(O)c1ccccc1C1c2ccccc2Oc2ccccc21 -20.4% [at 2.29 µM]
O=c1ccnc(SCc2ccc(Cl)cc2)[nH]1 -17.6% [at 11.4 µM]

AC50, active:
CCc1c(O)nc2sc3ccccc3n2c1=O 15.8 µM
Cc1ccc(-c2[nH]n3c(=O)c4c(nc3c2C)CCCC4)cc1 2.51 µM
O=C1c2ccccc2NC(c2ccc(Cl)cc2Cl)N1O (centres undefined) 6.31 µM
Cc1cc(C(=O)N/N=C/c2cccc([N+](=O)[O-])c2)c(C)o1 1.41 µM
Cc1ccccc1-c1nc(-n2ccnc2)c2ccccc2n1 0.316 µM
C=CCSc1nc(NC)c2sccc2n1 1 µM
O=C(Nc1cccc(C(F)(F)F)c1)c1n[nH]c(Cn2cncn2)n1 0.126 µM
CCOC(=O)c1ccccc1Oc1c(F)c(F)nc(NCCO)c1F 8.91 µM
N#Cc1cccc(-c2cncnc2NCc2cccs2)c1 1.58 µM
CSc1nsc(SC)c1NC(=O)OCC1CCCO1 (centres undefined) 20 µM
c1csc(CNc2ncncc2-c2ccoc2)c1 2 µM
CNc1ccnc(-c2c(C)noc2C)n1 1.26 µM
CC(C)(C)c1[nH]nc2c1C(c1ccc(OC(=O)c3ccco3)cc1)C(C#N)=C(N)O2 (centres undefined) 31.6 µM
COc1ccc(NC(=O)COC(=O)c2c(-c3ccccc3)noc2C)cc1 12.6 µM
Cc1cccc(N/C(N)=N/c2nc(C)cc(C)n2)c1 12.6 µM
COc1ccccc1-c1cc(NCc2cnc(C)cn2)ncn1 12.6 µM
Cc1ccccc1C(=O)c1c[nH]c(C(=O)NCC2CCCO2)c1 (centres undefined) 25.1 µM
Cn1c(=O)cnc2cnc(Nc3ccccc3)nc21 2 µM
Cc1noc(C)c1-c1cc(Nc2ccc(F)cc2)ncn1 0.501 µM
Cc1nc2cnc(Oc3cccc(Cl)c3)nc2n(C2CC2)c1=O 6.31 µM
Oc1cc2c(cc1O)CN(C(=S)NCCc1ccc(Cl)cc1)CCC2 20 µM
COc1ccc(C(=O)NC(=S)NC(C)C)cc1Br 3.16 µM
Fc1ccc(NC(=S)NCCc2ccccc2)c(F)c1F 5.62 µM
COc1ccc2[nH]cc(CCNc3ccnc(-c4c(C)noc4C)n3)c2c1 2 µM
CN1CCN(c2ncnc3ccc(-c4ccccc4Cl)cc23)CC1 1.58 µM
COC(=O)CSc1cc(C(F)(F)F)nc(-c2ccccn2)n1 0.708 µM
CCCCSc1ccc2nc(-c3ccc(C#N)cc3)cn2c1 2.82 µM
Cn1c(=O)c(-c2cccs2)nc2cncnc21 1.26 µM
O=C(Nc1ncc(Cc2cccc(Cl)c2)s1)c1cccs1 1.58 µM

AC50, inactive:
Cc1ccc(NC2=NC(c3ccccc3)n3c(nc(C)cc3=O)N2)c(C)c1 (centres undefined)
O=C(O)/C=C\c1ccc(O)c(O)c1
Cc1sc(NC(=O)C2CCCCC2C(=O)O)c(C(N)=O)c1C (centres undefined)
CC(C)NC(=O)N1CC2(CCN(C(=O)c3ccncc3)CC2)C1
Cc1ccccc1[C@@H](OCCN(C)C)c1ccccc1
Cc1cccc(NC(=O)Cn2c(=O)n3nc(CCn4nc(C)cc4C)nc3c3ccccc32)c1
CCC(=O)N1CCN(C(=O)c2ccccc2)CC1
CN(C)CC[C@H](c1ccc(Cl)cc1)c1ccccn1
O=C(Nc1cccc(F)c1)N1CCC2(CC1)CCN(C(=O)c1ccco1)CC2
CCCCN(C)CCCNC(=O)CCn1nc(-c2ccccc2)ccc1=O
C[C@@](N)(Cc1ccc(O)c(O)c1)C(=O)O
COc1cnc(NS(=O)(=O)c2ccc(N)cc2)nc1
Cc1cccc(NC(=S)N2CCC(N(C)CC3CCCO3)CC2)c1C (centres undefined)
Nc1ccc(S(=O)(=O)Nc2ccc(Cl)nn2)cc1
COC(=O)c1ccc(C(NC(=O)c2ccco2)[C@]2(C)C[C@H]2C2CCCCC2)cc1 (some centres undefined)
CC(C)(C)NC(=O)C(=O)NNC(=O)c1ccccc1
N#Cc1cccc(NC(=O)N2CC[C@@]3(CCCN(C(=O)c4ccco4)C3)C2)c1
COc1ccc(-c2cc(C(=O)Nc3cc(OC)c(OC)c(OC)c3)no2)cc1OC
O=C(Nc1ccc2nc(SCc3ccc(Cl)cc3)sc2c1)c1ccccc1C(=O)N1CCOCC1
Cc1cc(NC(=O)CSc2nnc(-c3ccccc3)n2Cc2ccco2)no1
O=C(Nc1c(C(=O)N2CCCCC2)cnn1-c1ccccc1)c1ccco1
